Shown are actives, neighbours in structure and some others; about 21% of the full set was active somewhere.
Pf growth 96h = P. falciparum growth inhibition at 96 hours. P. falciparum luciferase reporter growth, 96 h. Potency, µM (series often up to 28.7 µM), for inactives: at the top dose activity change, negative = inhibition, actives largely listed as inhibitors. 320,000 tested, 6.9% active. AID 504834; also: potency is read from the fitted curve at half-maximal effect; % is scaled to controls: 0 for no effect and ±100 for the full control effect
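Luminescence readout: decreased luciferase signal marks inhibited growth of reporter-expressing P. falciparum in infected red cells (2% hematocrit, 0.05% parasitemia final), exposed to compound two generations (96 h, 37 C, 5% CO2).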
Pf growth 48h = inhibits P. falciparum growth in the first generation, 48 h; 310,000 tested, 5.9% active; P. falciparum luciferase growth in erythrocytes, 48 h; Potency, µM (series often up to 28.7 µM), for inactives: at the highest dose activity change, negative = inhibition, hits mostly inhibitors; also: potency is read from the fitted curve at half-maximal effect; % is scaled to controls: 0 for no effect and ±100 for the full control effect
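In quantitative HTS format, infected erythrocytes bearing luciferase-reporter parasites were treated for a single generation at 37 C. Luminescence after adding detection reagent served as the growth measure.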
CHX counter = affects cycloheximide protein synthesis inhibition readout, counter-screen. cell reporter, cycloheximide protein synthesis inhibition counterscreen. max response, %. 300,000 tested, 12% active; in the data active = max response mostly above about 13%, no sharp cut-off; inactive = mostly below about 14%; also: read at 38.3 µM for the half of the compounds with a filed dose; 0% is about no effect
Shiga inhibitor = inhibitors of Shiga toxin in Vero cells. inhibition, % at 38.7 µM. 290,000 tested, 9.2% active. Vero cells, Shiga toxin protein synthesis inhibition reporter; in the data active = inhibition mostly above about 28%, no sharp cut-off; inactive = mostly below about 43%; also: 0% is about no effect
NS1 function inh = influenza NS1 inhibition; Potency, µM (highest dose often 46.1 µM), without a hit: at the highest dose activity, positive = more growth; 270,000 tested, 0.4% active; AID 2326; calls by dose curve; also: potency is read from the fitted curve at half-maximal effect; actives are rising curves; nearly all actives have a fitted effect of over 50% in size
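S. cerevisiae expressing influenza A NS1, grown in glucose, washed, then diluted 1:100 into pH 6.0 -URA galactose medium with 23 nl compound. Growth recovery read as OD600; NS1-free strain serves as control.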
The depositor's hits bear a star; i = inactive; ? = inconclusive; . = no result shown; ! = not confirmed by another sample. Unless noted, calls follow the shape of the dose curve; as a rule, active = well fitted inhibition curve with a large enough effect; inconclusive = small, poorly fitted or top-dose-only effect, or another doubt; inactive = no such curve, though single readings can be large or run the other way.

SMILES	Pf growth 96h	Pf growth 48h	CHX counter	Shiga inhibitor	NS1 function inh
O=S(=O)(c1cccs1)N1CCC(CO)(Cc2ccc(Cl)cc2)CC1	0.74µM*	25%	1	-1	-3%
COc1ccccc1/C=N/NC(=O)C1=NNC(c2ccccc2)(c2ccccc2)C1	?	7.4µM*	2	13	-6%
O=C(O)c1cc(-c2ccc(-c3ccc(F)cc3)o2)nc2ccccc12	120%	160%	37	30*	-9%
NC(=O)C1CCN(c2nc(-c3ccccc3)nc3c2oc2ccccc23)CC1	1.5µM*	31%	-2	-3	3%
O=S(=O)(c1ccc(F)cc1)N1CCN(c2ncnc3c2cnn3-c2ccccc2)CC1	21%	-16%	-8	-1	-5%
Cc1cc(Cl)nc(Cl)c1C(=O)NC(=O)NCCC(C)C	?	25%	-5	35	.
COc1ccc(-n2ncc3c(NCc4ccc5c(c4)OCO5)ncnc32)cc1	67%	99%	25*	27*	5%
CCOC(=O)c1c(C)[nH]c(C)c1C(=O)CSc1ncccn1	.	8%	-3	-8	2%
O=C(O)c1ccc(-c2ccc(OS(=O)(=O)c3ccccc3F)cc2)cc1	23%	41%	19*	65*	-21%
COC(=O)c1nn(-c2ccccc2)nc1-c1nn(-c2ccccc2)nc1C(=O)OC	?	.	-4	-8	4%
COC(=O)C1=C(C)N(Cc2ccccc2)C(=NCCc2c[nH]c3ccccc23)N[C@H]1c1ccccc1	8.3µM*	?	-3	-2	15%
C[N+](C)(C)CC(=O)N/N=C\c1c(O)ccc2ccccc12	.	.	.	.	-3%
CCOc1ccc(N2C(=O)CC(N(CCc3ccc(S(N)(=O)=O)cc3)C(C)=O)C2=O)cc1 (stereo unspecified)	8%	3.7µM*	-2	-2	-5%
O=c1ccccn1Cc1c(F)cccc1Cl	22%	.	-2	-17	12%
O=C(Nc1ccc2c(c1)OCO2)Nc1ccccc1F	5%	260%	57*	109*	-6%
O=C(Cn1c(=O)oc2cccnc21)Nc1ccccc1Oc1ccc(Cl)cc1Cl	0%	3%	-3	-11	0%
Cc1cc(=O)[nH]c(N/N=C/c2ccc(Cl)c([N+](=O)[O-])c2)n1	?	2.3µM*	1	-6	7%
Cc1ccc(S(=O)(=O)NC(CN2CCOCC2)=NCCNS(=O)(=O)c2ccccc2)cc1	15%	-15%	4	6	-1%
COc1ccc(-n2ncc3c(NC(C)C)ncnc32)cc1	-4%	75%	44*	69	-7%
O=C(CSc1nc2[nH]ncc2c(=O)[nH]1)N1CCCCC1	3%	11%	-3	14	-8%
Cc1ccc(S(=O)(=O)Nc2cccnc2)cc1	?	0%	-3	-17	?
CCCc1ccc(OCc2ccc(C(=O)N3CCN(c4ccccn4)CC3)o2)c(OC)c1	-1%	13µM*	36*	28	-144%
CCOC(=O)[C@@H]1[C@H]2COc3cc(OC)ccc3[C@@H]2N2C(=O)N(c3cccc(Cl)c3)C(=O)[C@@]12C	?	-8%	7	10	-12%
CCCCc1oc2ccccc2c1C(=O)c1cc(I)c(OCCN(CC)CC)c(I)c1	4.1µM*	8.3µM*	-5	-10	?
Cn1ccc2c(OCC(=O)Nc3ccc([N+](=O)[O-])cc3)cccc2c1=O	.	.	6	-3	.
SMILES	Pf growth 96h	Pf growth 48h	CHX counter	Shiga inhibitor	NS1 function inh
CCc1ccc2c(c1)C(c1ccc([N+](=O)[O-])cc1)=NNC(c1ccc(F)cc1)=N2	?	42%	24*	63*	10%
Cc1cc(C(=O)C(C)OC(=O)c2cnccn2)c(C)n1-c1ccccc1 (stereo unspecified)	94%	52%	.	.	.
CCC(=O)CC	.	.	-7	5	.
Cc1ccc([N+](=O)[O-])cc1N/C=C1\CCc2ccccc2C1=O	?	23%	13*	52*	-4%
O=[N+]([O-])c1cc(Br)c(O)c(/C=N/Nc2nnnn2-c2cccc3ccccc23)c1	?	.	-2	18	-48%
O=C(CNC(=S)NC(=O)c1ccccc1)c1ccccc1	36%	63%	23*	44*	15%
COc1cccc(CNc2ccc(N3CCCCC3)cc2)c1OC	-18%	0.52µM*	30*	34*	?
COc1cc(/C=C2\SC(=S)N(CC(=O)Nc3ccc(O)cc3)C2=O)cc(OC)c1OC	?	2%	-1	-1	.
CC1CCN(S(=O)(=O)c2cc(C(=O)N3CCN(c4ncccn4)CC3)ccc2Br)CC1	7.4µM*	?	-3	-10	-13%
CCOc1cccc2sc(N(CCCN(C)C)C(=O)c3ccc(C(=O)c4ccccc4)cc3)nc12	10µM*	?	-7	-14	-17%
CCOC(=O)C1(CCCc2ccccc2)CCN(C(=O)C2=C(C)OCCO2)CC1	13%	?	0	13	-11%
CC1=CC(=O)N(c2ccc(C)cc2)C1c1ccc(Cl)cc1 (stereo unspecified)	?	?	4	9	-1%
CCOC(=O)c1c(N)sc2c1CCN(Cc1ccccc1)C2	0.95µM*	3.8µM*	10	11	.
COc1cccc(-n2c(N)c(C#N)c3ccc([N+](=O)[O-])cc3c2=O)c1	-99%	-46%	-1	-14	16%
Cc1nc2cc(OCc3cc(C(=O)NC(C)c4cn(C)nc4C)no3)ccc2s1 (stereo unspecified)	1%	23%	14	1	10%
COc1ccc(C(Cl)=C(c2ccc(OC)cc2)c2ccc(OC)cc2)cc1	?	9.3µM*	2	14	-10%
COC(=O)c1[nH]c2cc(OC)ccc2c1NC(=O)CCN1CCN(c2cccc(C)c2C)CC1	-5%	2.6µM*	-11	-21	-71%
COc1ccc2[nH]c(=O)c(CN(C3CCCCC3)C(c3nnnn3Cc3ccco3)C(C)C)cc2c1 (stereo unspecified)	42%	13µM*	-3	20	11%
Cc1c(Cl)cccc1NC(=S)NNS(=O)(=O)c1ccc([N+](=O)[O-])cc1	9%	-14%	4	-11	?
O=C(Nc1ccccc1C(=O)N/N=C/c1ccccc1)c1ccco1	16%	58%	27*	87*	-9%
CCCCCCCCOC(=O)c1c(CSC(=N)N)n(C)c2cc(Br)c(OC(C)=O)cc12	10µM*	?	-3	-10	8%
Cc1cccc(-n2c(-c3ccco3)nc3nc4ccccc4nc32)c1	-7%	1%	-1	-8	10%
COc1cc(N(C)C)c([N+](=O)[O-])cc1C(=O)NC(C)CNc1ccc([N+](=O)[O-])cc1Cl (stereo unspecified)	20%	?	2	-9	8%
O=C(COC(=O)c1ccco1)c1ccc(S(=O)(=O)N2CCCCC2)cc1	?	-20%	-2	-8	3%
O=C(CCNc1ccc(F)cc1)c1ccco1	?	5%	52*	90*	-8%
CCN(CC(=O)NCc1cccs1)C(=O)c1ccc(S(=O)(=O)N(CC)c2ccccc2)cc1	-29%	?	.	.	.
C/C(=N\NC(=O)c1nnn(-c2nonc2N)c1CN(C)c1ccccc1)c1cccc(O)c1	24%	13%	4	28	18%
O=C(c1nn2c(C(F)(F)F)cc(-c3cccs3)nc2c1Br)N1CCCc2ccccc21	?	-7%	21*	16	25%
CC(=O)Nc1ccccc1NC(=O)C/C(C)=N/NC(=O)c1ccncc1	-4%	16%	12	-3	1%
COC(=O)C1=C(C)Nc2c(c(=O)n(C)c(=O)n2C)C1c1ccc(C)cc1 (stereo unspecified)	1%	12%	-2	-11	.
